Measured values: PubChem BioAssay
The other results are listed elsewhere or left out. The source made the active and inactive calls.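 How the source made its calls, unless noted: active means inhibition above the screen-wide mean plus 3 SD, about 51%; inactive means the rest.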

Experiments:
[1] = reduced mouse 2C T cell binding to pMHC/ICAM-1 vesicles – MLPCN validation set, flow cytometry, LFA-1/ICAM-1 modulator project, pilot screen (AID 2523;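 active means response below a set limit, under 55% cells CD8-positive and vesicle-bound, and CD8 cells' 90th-percentile brightness under 279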;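 on vesicle binding response: mean PE anti-B7-1 fluorescence of CD8+ cells relative to row control; 100% = QL9-loaded vesicles with DMSO vehicle in the same plate row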); conditions: 2C mouse CD8+ T cells, at 7 µM, stronger effect = lower value; double positive events: measured here: CD8+/vesicle+ event percentage
[2] = biological target: Integrin beta-1 (Homo sapiens) + Integrin alpha-4 (Homo sapiens) (UniProt P13612+P05556); test: alpha4beta1 integrin LIBS antibody binding reduction – U937 cells, HUTS-21 mAb, flow cytometry, validation set, VLA-4 allosteric modulator project, pilot screen (AID 2674;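 active means inhibition above 50%, about 3 SD of the validation set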;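 further: antibody binding induced by the VLA-4 ligand LDV present at three times its Kd; 0% = LDV ligand with antibody and no compound and 100% = antibody without LDV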); conditions: HUTS-21 LIBS mAb binding, at 6.7 µM, stronger effect = higher value, binding induced by LDV ligand
[3] = calorie-restriction mimetic ROS inhibitors, yeast – validation compound set, pilot screen (AID 2706;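 active means superoxide response below 65% of plate, a cut near 3 SD across the whole screen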;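 further: yeast exposed to compound for one week at 30 degrees C before staining; 100% = mean of all compound wells on the same plate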); conditions: S. cerevisiae aging, superoxide DHE fluorescence; at 10 µM, stronger effect = lower value
[4] = biological target: Beta-adrenergic receptor kinase 1 (Homo sapiens) (UniProt P25098); test: GRK2 binders displacing RNA aptamer, biochemical, validation, human GRK2, bead flow cytometry (AID 488806;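 active means aptamer binding inhibition above 30%, about 3 SD of noise from non-fluorescent compounds; inactive means inhibition at or below 30%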); conditions: bead-bound GRK2, FAM-aptamer displacement, at 10 µM, stronger effect = higher value
[5] = biological target: AP-2 complex subunit beta (Homo sapiens) (UniProt P63010); test: beta-arrestin/AP2 interaction blockers – biochemical, validation set, GST-AP2 beads, flow cytometry, pilot screen (AID 504541;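 active means inhibition above 54%, about 3 SD of non-fluorescent compounds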;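 further: AP2 carries R879A mutation and is captured from E. coli lysate; bead-bound FITC arrestin peptide fluorescence measuring arrestin peptide binding to AP2; 0% = DMSO wells and 100% = excess unlabeled arrestin peptide control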); conditions: FITC arrestin peptide, at 10 µM, stronger effect = higher value, AP2 beta2 appendage fragment, R879A mutant
[6] = cytosolic pH regulators acting via V-ATPase – S. cerevisiae, pHLuorin, HTS validation (AID 504600; in the data active means response above about 15%;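 further: plate controls were DMSO for no effect and reference compound for full effect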); conditions: V-ATPase proton transport, at 10 µM, stronger effect = higher value
[7] = test system: anti-desmoglein-3 scFv antibody binding to human DSG3; test: blockers of pathogenic pemphigus antibody–desmoglein-3 binding – biochemical, validation compound set, bead-based, flow cytometry, pilot screen (AID 588368;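 active means binding below the plate cutoff, the plate median minus 3 SD, with a reading above zero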;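 further: signal is the median channel fluorescence of bead-bound GFP antibody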); conditions: Protein G beads, DSG3-Fc, scFv-GFP binding, at 10 µM, stronger effect = lower value
[8] = Nile Red efflux blockade in pump-expressing yeast – validation compound set, multiplex, phenotypic, pilot screen (AID 588506;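 active means efflux inhibition above 0.42, the validation set average plus 4 SD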;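 further: Nile Red retained in cells so higher fluorescence means more efflux inhibition; 0 = negative control wells and 1 = enniatin B 25 µM full block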); conditions: S. cerevisiae pump-expressing triplex, Nile Red efflux flow cytometry; at 10 µM; stronger effect = higher value; the pumps come from Candida albicans
[9] = biological target: ATP-binding cassette sub-family B member 6 (Homo sapiens) (UniProt Q9NP58); test: blockers of ABCB6-driven porphyrin uptake – K562-ABCB6 cells, flow cytometry, validation set, pilot screen (AID 588550); conditions: K562-ABCB6 porphyrin accumulation, 1 h, at 10 µM, stronger effect = higher value;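 further: 0% = DMSO wells and 100% = benzethonium chloride 70 µM positive control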
[10] = AML differentiation inducers, ER-HoxA9 marrow cells – cell-based, GFP/MAC1 double positive, flow cytometry, validation set, primary screen (AID 588685;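 active means differentiation response of at least 50%, scaled between solvent and reference control, from cells with both markers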;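 further: compound exposure lasts four days before antibody staining and flow analysis; 0% = DMSO wells and 100% = 5 µM fulvestrant positive control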); conditions: stronger effect = higher value, normalized: vehicle 0, fulvestrant 100
[11] = biological target: Beta-2 adrenergic receptor (Homo sapiens) (UniProt P07550); test: agonist-induced loss of surface beta2AR – cell-based, FAP fluorogen, flow cytometry, validation set, pilot screen (AID 504459;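 active means percent response above 42, roughly 3 SD of non-fluorescent test compounds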;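 further: agonist-driven loss of surface beta2AR via internalization measured by FAP dye flow cytometry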); conditions: Am2.2-beta2AR cells, at 10 µM, stronger effect = higher value
[12] = yeast TOR reporter LAP4-GFP level changes – cell-based, second cherry pick, flow cytometry, confirmation (AID 2621;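 active means GFP signal as percent of the solvent control above about 150%, meaning raised reporter expression, limit read from the data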;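 further: ratio of well median GFP fluorescence to plate DMSO mean so 100% = DMSO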); conditions: S. cerevisiae LAP4-GFP strain, 3 h, at 10 µM, stronger effect = higher value
[13] = TOR pathway reporter MEP2-GFP, hit retest – S. cerevisiae, flow cytometry GFP, second cherry picks, confirmation (AID 2622;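 active means GFP signal above 150% of the solvent control wells, that is a rise of more than half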;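 further: median channel GFP fluorescence of all gated yeast cells per well; ratio of median GFP to plate DMSO average so 100% = DMSO level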); conditions: S. cerevisiae MEP2-GFP strain, 3 h, at 10 µM, stronger effect = higher value
[14] = retest of hits on RPL19A-GFP strain – cell-based, S. cerevisiae, flow cytometry, second cherry pick, confirmation (AID 2623;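 active means under 65% GFP response relative to DMSO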;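 further: median GFP channel fluorescence per well over the all cells gate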); conditions: 3 h, at 10 µM, stronger effect = lower value, 100% means same as DMSO wells
[15] = yeast TOR pathway CIT2-GFP reporter modulation – flow cytometry, second cherry pick, single plex, confirmation (AID 2624;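 active means GFP response vs DMSO above about 150%, limit read from the data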;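 further: median green fluorescence per well over all gated yeast cells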); conditions: S. cerevisiae CIT2-GFP strain, 3 h, at 10 µM, stronger effect = higher value, DMSO control wells read 100%
[16] = yeast AGP1-GFP fluorescence change, single-dose confirmation – cell-based, flow cytometry, S. cerevisiae, cherry pick set 2 (AID 2643;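 active means over 150 percent of DMSO response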;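 further: median GFP channel fluorescence over all cells without mother daughter split; sample median GFP divided by mean DMSO control so 100% equals DMSO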); conditions: S. cerevisiae AGP1-GFP strain, 3 h, at 10 µM, stronger effect = higher value

Integrin beta-1 (Homo sapiens) + Integrin alpha-4 (Homo sapiens), sequence (P05556 whole entry, looked up): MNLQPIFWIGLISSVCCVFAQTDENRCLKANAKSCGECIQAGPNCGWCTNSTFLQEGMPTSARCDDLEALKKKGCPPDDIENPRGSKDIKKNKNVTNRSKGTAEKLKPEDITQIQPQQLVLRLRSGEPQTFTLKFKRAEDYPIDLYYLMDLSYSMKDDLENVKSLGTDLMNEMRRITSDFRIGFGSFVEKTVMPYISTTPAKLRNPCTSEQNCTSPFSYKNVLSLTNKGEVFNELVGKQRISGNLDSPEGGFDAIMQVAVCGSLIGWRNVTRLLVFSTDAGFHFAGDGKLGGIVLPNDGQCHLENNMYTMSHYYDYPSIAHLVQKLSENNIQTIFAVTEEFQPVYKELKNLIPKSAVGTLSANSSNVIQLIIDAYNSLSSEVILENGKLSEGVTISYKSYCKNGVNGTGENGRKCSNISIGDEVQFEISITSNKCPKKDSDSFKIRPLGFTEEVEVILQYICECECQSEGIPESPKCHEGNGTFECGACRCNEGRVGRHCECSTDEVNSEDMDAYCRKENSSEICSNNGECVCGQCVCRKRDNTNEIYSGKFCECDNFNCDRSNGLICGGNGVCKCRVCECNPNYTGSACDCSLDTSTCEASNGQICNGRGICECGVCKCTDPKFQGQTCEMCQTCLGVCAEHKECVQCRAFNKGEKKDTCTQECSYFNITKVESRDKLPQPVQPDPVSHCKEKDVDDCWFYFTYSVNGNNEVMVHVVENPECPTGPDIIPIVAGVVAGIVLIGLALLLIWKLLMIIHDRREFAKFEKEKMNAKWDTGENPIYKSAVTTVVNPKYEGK
Integrin beta-1 (Homo sapiens) + Integrin alpha-4 (Homo sapiens), sequence (P13612 whole entry, looked up): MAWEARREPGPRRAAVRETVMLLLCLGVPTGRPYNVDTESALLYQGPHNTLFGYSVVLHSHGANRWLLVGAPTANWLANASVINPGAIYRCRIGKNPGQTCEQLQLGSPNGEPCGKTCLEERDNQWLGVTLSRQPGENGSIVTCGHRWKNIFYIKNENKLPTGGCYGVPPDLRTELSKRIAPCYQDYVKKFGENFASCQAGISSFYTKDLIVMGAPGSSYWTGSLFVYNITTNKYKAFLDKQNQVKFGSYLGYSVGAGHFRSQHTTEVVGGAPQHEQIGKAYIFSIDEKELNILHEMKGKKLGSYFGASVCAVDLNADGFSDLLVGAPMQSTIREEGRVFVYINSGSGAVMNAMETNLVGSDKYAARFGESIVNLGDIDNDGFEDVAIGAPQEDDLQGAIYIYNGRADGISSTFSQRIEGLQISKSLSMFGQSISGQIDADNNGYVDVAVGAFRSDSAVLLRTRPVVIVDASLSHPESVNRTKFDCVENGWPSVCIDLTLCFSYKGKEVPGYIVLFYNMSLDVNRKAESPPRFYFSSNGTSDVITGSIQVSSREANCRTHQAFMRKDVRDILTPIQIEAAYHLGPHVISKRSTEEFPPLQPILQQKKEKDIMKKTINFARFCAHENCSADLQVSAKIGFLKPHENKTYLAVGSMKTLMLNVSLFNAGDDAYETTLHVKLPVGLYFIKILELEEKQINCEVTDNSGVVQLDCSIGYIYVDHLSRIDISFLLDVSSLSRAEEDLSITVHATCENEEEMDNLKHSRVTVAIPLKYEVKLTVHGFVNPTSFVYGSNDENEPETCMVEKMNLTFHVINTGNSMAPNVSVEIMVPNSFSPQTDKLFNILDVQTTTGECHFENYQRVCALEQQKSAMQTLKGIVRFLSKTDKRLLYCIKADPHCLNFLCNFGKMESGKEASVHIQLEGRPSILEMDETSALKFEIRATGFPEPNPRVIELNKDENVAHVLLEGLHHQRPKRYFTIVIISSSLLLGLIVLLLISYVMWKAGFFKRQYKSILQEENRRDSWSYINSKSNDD
ATP-binding cassette sub-family B member 6 (Homo sapiens), sequence (Q9NP58 whole entry, looked up): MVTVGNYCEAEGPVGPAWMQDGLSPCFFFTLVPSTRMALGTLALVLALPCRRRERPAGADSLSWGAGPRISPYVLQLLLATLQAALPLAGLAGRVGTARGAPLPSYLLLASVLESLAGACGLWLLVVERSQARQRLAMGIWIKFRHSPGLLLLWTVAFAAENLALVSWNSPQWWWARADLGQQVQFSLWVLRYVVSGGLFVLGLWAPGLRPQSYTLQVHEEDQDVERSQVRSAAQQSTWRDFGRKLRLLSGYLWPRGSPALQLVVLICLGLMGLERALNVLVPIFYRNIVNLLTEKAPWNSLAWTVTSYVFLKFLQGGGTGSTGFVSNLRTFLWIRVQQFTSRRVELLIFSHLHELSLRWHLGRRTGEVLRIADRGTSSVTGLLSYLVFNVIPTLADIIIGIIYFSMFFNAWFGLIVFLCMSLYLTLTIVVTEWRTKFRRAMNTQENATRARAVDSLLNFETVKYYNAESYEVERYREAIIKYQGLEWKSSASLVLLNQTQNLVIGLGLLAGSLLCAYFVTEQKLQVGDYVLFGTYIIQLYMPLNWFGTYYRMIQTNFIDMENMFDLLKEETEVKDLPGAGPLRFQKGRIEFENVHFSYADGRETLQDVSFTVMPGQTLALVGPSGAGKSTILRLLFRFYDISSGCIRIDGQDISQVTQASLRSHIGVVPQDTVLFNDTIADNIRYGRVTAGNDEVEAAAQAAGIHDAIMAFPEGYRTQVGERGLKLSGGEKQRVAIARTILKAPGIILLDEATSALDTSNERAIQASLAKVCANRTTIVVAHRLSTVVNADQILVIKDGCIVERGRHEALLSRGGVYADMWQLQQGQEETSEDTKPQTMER
Beta-adrenergic receptor kinase 1 (Homo sapiens), sequence (P25098 whole entry, looked up): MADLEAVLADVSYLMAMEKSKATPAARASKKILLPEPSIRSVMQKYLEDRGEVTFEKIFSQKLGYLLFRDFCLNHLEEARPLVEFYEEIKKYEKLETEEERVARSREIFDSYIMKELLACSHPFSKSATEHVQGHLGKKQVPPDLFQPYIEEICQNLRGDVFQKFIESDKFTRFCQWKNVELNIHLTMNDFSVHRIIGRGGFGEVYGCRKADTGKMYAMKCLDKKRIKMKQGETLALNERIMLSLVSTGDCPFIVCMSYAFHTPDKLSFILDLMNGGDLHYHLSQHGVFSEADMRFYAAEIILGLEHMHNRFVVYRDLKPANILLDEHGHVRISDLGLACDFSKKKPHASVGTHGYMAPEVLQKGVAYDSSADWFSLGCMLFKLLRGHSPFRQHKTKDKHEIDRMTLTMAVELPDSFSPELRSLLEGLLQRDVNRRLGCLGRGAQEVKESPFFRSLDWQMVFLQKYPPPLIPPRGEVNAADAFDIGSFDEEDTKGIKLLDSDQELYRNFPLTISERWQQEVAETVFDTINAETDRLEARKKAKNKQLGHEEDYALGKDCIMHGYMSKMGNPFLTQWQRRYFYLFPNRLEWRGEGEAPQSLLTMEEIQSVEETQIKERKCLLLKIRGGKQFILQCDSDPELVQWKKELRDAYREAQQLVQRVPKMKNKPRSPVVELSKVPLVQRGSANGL
AP-2 complex subunit beta (Homo sapiens), sequence (P63010 whole entry, looked up, the tested form may be a part, one chain of several): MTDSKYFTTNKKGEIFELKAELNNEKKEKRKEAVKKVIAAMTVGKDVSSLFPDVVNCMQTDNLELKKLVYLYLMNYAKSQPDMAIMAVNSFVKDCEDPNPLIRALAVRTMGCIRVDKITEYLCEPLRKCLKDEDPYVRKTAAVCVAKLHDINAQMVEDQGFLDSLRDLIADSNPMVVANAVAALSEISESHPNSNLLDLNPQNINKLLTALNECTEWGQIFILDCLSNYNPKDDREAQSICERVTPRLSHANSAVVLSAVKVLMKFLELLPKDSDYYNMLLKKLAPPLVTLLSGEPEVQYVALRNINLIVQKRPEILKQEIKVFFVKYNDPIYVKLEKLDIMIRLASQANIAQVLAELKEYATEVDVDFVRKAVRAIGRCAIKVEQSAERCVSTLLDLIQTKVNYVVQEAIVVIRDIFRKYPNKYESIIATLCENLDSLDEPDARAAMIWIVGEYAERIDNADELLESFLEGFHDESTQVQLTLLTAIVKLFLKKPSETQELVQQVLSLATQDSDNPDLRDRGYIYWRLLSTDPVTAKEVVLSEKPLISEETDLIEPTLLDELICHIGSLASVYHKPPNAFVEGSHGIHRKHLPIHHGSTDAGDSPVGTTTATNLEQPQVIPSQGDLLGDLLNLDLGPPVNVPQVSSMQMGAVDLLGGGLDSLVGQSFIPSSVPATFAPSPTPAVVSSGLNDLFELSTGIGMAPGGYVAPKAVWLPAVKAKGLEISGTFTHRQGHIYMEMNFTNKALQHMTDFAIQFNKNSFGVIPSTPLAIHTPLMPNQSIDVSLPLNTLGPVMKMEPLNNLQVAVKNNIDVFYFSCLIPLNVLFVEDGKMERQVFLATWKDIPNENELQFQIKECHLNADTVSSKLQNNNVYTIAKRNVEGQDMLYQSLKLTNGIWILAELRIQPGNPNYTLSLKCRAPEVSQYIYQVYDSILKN
Beta-2 adrenergic receptor (Homo sapiens), sequence (P07550 whole entry, looked up): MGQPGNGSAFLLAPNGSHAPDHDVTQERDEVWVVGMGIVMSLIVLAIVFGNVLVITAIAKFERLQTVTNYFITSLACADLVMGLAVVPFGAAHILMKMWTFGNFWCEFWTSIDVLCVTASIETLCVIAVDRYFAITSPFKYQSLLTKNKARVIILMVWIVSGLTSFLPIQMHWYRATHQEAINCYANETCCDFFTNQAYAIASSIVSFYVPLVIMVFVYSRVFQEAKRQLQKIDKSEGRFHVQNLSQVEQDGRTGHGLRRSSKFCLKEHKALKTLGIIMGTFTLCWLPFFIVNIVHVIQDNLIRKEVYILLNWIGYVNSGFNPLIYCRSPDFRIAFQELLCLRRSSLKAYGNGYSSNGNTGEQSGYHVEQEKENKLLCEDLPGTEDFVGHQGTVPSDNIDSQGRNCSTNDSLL

C[C@]12CCC(=O)C[C@@H]1CC[C@@H]1[C@@H]2CC[C@]2(C)C=CC[C@@H]12
inactive: vesicle binding response [1] 201% | inhibition [2] 5.36% | superoxide response (% of plate) [3] 111% | aptamer binding inhibition [4] 2% | inhibition [5] 2.65% | binding (% of control) [7] 103% | efflux inhibition (fraction of control) [8] 0.1 | inhibition [9] 4% | differentiation response [10] 28.9%
51.4%: double positive events [1]
active: response [6] 17%

Cc1c(OCC(=O)NC(Cc2c[nH]c3ccc(O)cc23)C(=O)O)ccc2c3c(c(=O)oc12)CCC3 (stereo unspecified)
inactive: vesicle binding response [1] 218% | inhibition [2] 6.29% | superoxide response (% of plate) [3] 87.9% | aptamer binding inhibition [4] 3% | inhibition [5] 3.65% | response [6] 6.27% | binding (% of control) [7] 101% | efflux inhibition (fraction of control) [8] -0.5 | inhibition [9] 11% | differentiation response [10] -22.8%
51.4%: double positive events [1]

Cc1ccc2nc3c(cc(C(=O)NCC4CCCO4)c(=N)n3CCCOC(C)C)c(=O)n2c1 (stereo unspecified)
inactive: vesicle binding response [1] 176% | inhibition [2] 9.09% | superoxide response (% of plate) [3] 82.4% | aptamer binding inhibition [4] 0% | inhibition [5] -3.18% | response [6] -20.8% | binding (% of control) [7] 100% | efflux inhibition (fraction of control) [8] 0.33 | inhibition [9] 14% | differentiation response [10] -24.4%
62.1%: double positive events [1]

COc1ccc(C(=O)/C=C/c2cc(C(=O)O)cc3c2OCOC3)c(O)c1
inactive: vesicle binding response [1] 202% | inhibition [2] -3.97% | superoxide response (% of plate) [3] 99.9% | aptamer binding inhibition [4] 6% | inhibition [5] -2.5% | response [6] -6.09% | binding (% of control) [7] 95.7% | efflux inhibition (fraction of control) [8] -0.43 | inhibition [9] 0% | differentiation response [10] -1.82%
54.5%: double positive events [1]

Cc1ccc(OCCSc2ncccn2)c(C)c1
inactive: vesicle binding response [1] 186% | inhibition [2] 3.49% | superoxide response (% of plate) [3] 114% | aptamer binding inhibition [4] 1% | inhibition [5] -11.2% | response [6] 12.3% | binding (% of control) [7] 98% | efflux inhibition (fraction of control) [8] 0.14 | inhibition [9] 10% | differentiation response [10] -13.1%
49.1%: double positive events [1]

O=C(NCC1CCCCN1)c1cc(OCC(F)(F)F)ccc1OCC(F)(F)F (stereo unspecified)
inactive: vesicle binding response [1] 183% | inhibition [2] 1.62% | superoxide response (% of plate) [3] 102% | aptamer binding inhibition [4] -3% | inhibition [5] -20.4% | response [6] 0.89% | binding (% of control) [7] 103% | efflux inhibition (fraction of control) [8] -0.05 | inhibition [9] 14% | differentiation response [10] -8.27%
51.3%: double positive events [1]

CC[C@H](CO)NCCN[C@H](CC)CO
inactive: vesicle binding response [1] 193% | inhibition [2] -2.11% | superoxide response (% of plate) [3] 112% | aptamer binding inhibition [4] -2% | inhibition [5] -14.5% | response [6] 2.83% | binding (% of control) [7] 112% | efflux inhibition (fraction of control) [8] 0.06 | inhibition [9] 12% | differentiation response [10] -19.6%
56.6%: double positive events [1]

CC(=Nc1ccccc1)C1=C(O)CCCC1=O
61.6%: double positive events [1]
inactive: vesicle binding response [1] 312% | inhibition [2] 13.8% | superoxide response (% of plate) [3] 104% | aptamer binding inhibition [4] 1% | inhibition [5] -9.14% | response [6] 8.27% | binding (% of control) [7] 97.7% | efflux inhibition (fraction of control) [8] -0.24 | inhibition [9] 0% | differentiation response [10] -21.2%

COc1c2occc2c(OC)c2c(=O)cc(C(F)(F)C(F)(F)F)oc12
50%: double positive events [1]
inactive: vesicle binding response [1] 156% | inhibition [2] 3.49% | superoxide response (% of plate) [3] 123% | aptamer binding inhibition [4] 2% | inhibition [5] -6.1% | response [6] -16% | binding (% of control) [7] 103% | efflux inhibition (fraction of control) [8] 0.03 | inhibition [9] 9% | differentiation response [10] -16.4%

O=C(CNC(=O)OCc1ccccc1)NC1CCCCCC1
inactive: vesicle binding response [1] 201% | inhibition [2] 10% | superoxide response (% of plate) [3] 90.8% | aptamer binding inhibition [4] 4% | inhibition [5] 1.41% | response [6] 11.3% | binding (% of control) [7] 99.1% | efflux inhibition (fraction of control) [8] -0.05 | inhibition [9] 12% | differentiation response [10] 6.26%
55.1%: double positive events [1]

COc1c2occc2c(OC)c2c(=O)cc(C)oc12
48.6%: double positive events [1]
inactive: vesicle binding response [1] 176% | inhibition [2] 8.15% | superoxide response (% of plate) [3] 108% | aptamer binding inhibition [4] 1% | inhibition [5] -4.24% | response [6] 3.33% | binding (% of control) [7] 102% | efflux inhibition (fraction of control) [8] 0.1 | inhibition [9] 5% | differentiation response [10] 33.7%

CCn1c(=N)c(C(=O)NC)cc2c(=O)n3cccc(C)c3nc21
inactive: vesicle binding response [1] 26.6% | inhibition [2] -8.75% | aptamer binding inhibition [4] 2% | response [11] -15.1% | response [6] -34.5% | binding (% of control) [7] 108% | inhibition [9] 5% | differentiation response [10] 24.7%
55.2%: double positive events [1]
active: efflux inhibition (fraction of control) [8] 1.08

CC(C)[C@@H]1COC(c2cccc(C3=N[C@H](C(C)C)CO3)c2)=N1
inactive: GFP response vs DMSO [12] 99% | GFP response vs DMSO [13] 98.2% | GFP response vs DMSO [14] 101% | GFP response vs DMSO [15] 97.2% | percent response vs DMSO [16] 95.8%

CCCCNc1c(-c2cccc(Sc3ccc(OC)cc3)c2)nc2ccccn12
inactive: GFP response vs DMSO [12] 138% | GFP response vs DMSO [13] 129% | GFP response vs DMSO [14] 92.7% | GFP response vs DMSO [15] 120% | percent response vs DMSO [16] 90.6%

O=C(COc1cccnc1[N+](=O)[O-])Nc1ccc(Cl)cc1F
inactive: GFP response vs DMSO [12] 99.2% | GFP response vs DMSO [13] 101% | GFP response vs DMSO [14] 99.5% | GFP response vs DMSO [15] 103% | percent response vs DMSO [16] 97.4%
